PubChem BioAssay
Records with an inconclusive call do not appear. The source made the active and inactive calls.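 The calls were made as follows, unless noted: active = viability at or below 27.92% in each of two runs, the all-compound median minus 4 SD; inconclusive = no clear call, values can overlap the other calls; inactive = the rest.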

assay: growth suppression of beta-catenin knockout HCT116, pilot screen, human colon tumor cells (AID 823;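 active = cell viability at or below a set limit in both duplicate runs, the limit being the all-compound median minus 4 SD, cut at about 23% in these data, passing the limit was not always enough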;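 also: 0% = wells killed by 20 µM Hyamine and 100% = untreated DMSO cell wells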); conditions: CellTiter-Glo, 60 h, at 10 µM, active compounds read low

Row | Structure (SMILES) | viability
1 | CCCOC(=O)c1ccc(NC(=O)CCC(=O)OCC)cc1 | 98.8% (inactive)
2 | Cc1ccc(-c2nn(-c3ccccc3)cc2C2SCC(=O)N2Cc2ccccc2)o1 (centres undefined) | 74.2% (inactive)
3 | CN(C)c1ccc(-c2noc(C3CCN(S(=O)(=O)c4cccc(Cl)c4)CC3)n2)cc1 | 82.5% (inactive)
4 | COc1cc(OC)c(NC(=O)CS(=O)(=O)Cc2nc(-c3ccc(C)cc3)oc2C)cc1Cl | 85.5% (inactive)
5 | COC(=O)c1c(NC(=O)C2CC2)sc2c1CCCC2 | 95.1% (inactive)
6 | C(#Cc1ccccc1)CN1CCN(c2ccccn2)CC1 | 98.3% (inactive)
7 | CCN1CCN(CC(=O)Nc2cccc(C)c2)C(=O)C1=O | 99.6% (inactive)
8 | CN(C)c1ccc(CN(C)C2CCCCC2)cc1 | 93.1% (inactive)
9 | Cc1c(S(=O)(=O)N2CCc3ccccc3C2)c(=O)n(C)c(=O)n1C | 103% (inactive)
10 | CCOC(=O)C1Cn2c(nc3c(c2=O)C2(CCCC2)Cc2ccccc2-3)S1 (centres undefined) | 84.2% (inactive)
11 | Cc1cccc(-c2noc(CN(C(=O)c3c(-c4ccccc4Cl)noc3C)C(C)C)n2)c1 | 44.3% (inactive)
12 | CCOC(=O)c1cc2c(=O)n3ccccc3nc2n(Cc2ccco2)c1=NC(=O)c1cccnc1 | 99.5% (inactive)
13 | Cc1ccc(C)c(C(=O)Nc2c(C(N)=O)oc3ccccc23)c1 | 94.2% (inactive)
14 | Clc1ccccc1-c1nnc2sc(-c3ccncc3)nn12 | 106% (inactive)
15 | COC(=O)c1ccc2c(c1)N(Cc1ccccc1F)C(=O)c1ccccc1S2=O (centres undefined) | 75.9% (inactive)
16 | CCOc1ccccc1C(=O)Nc1ccc2nc(N3CCN(c4ncccn4)CC3)cc(C)c2c1 | 4.33% (active)

Row | Structure (SMILES) | viability
17 | COc1ccccc1-n1c(CNC(=O)c2ccccc2)nnc1SCC(=O)Nc1nnc(C)s1 | 103% (inactive)
18 | CCOC(=O)C1=C(N)OC2=C(C(=O)CC(C)(C)C2)C1C1CCCCC1 (centres undefined) | 93.3% (inactive)
19 | CCCc1nnc(NC(=O)c2ccncc2)s1 | 103% (inactive)
20 | CC(C)Oc1ccc(NC(=O)Oc2ccccc2)cc1 | 97.4% (inactive)
21 | CCOC(=O)c1[nH]c(C)c(C(=O)N2CCOCC2)c1C | 109% (inactive)
22 | Nc1ccc(S(=O)(=O)N2CCCc3ccccc32)cc1 | 83% (inactive)
23 | COc1cccc(CSc2nc3sc(C)c(C)c3c(=O)n2Cc2ccco2)c1 | 95.7% (inactive)
24 | CCc1ccccc1S(=O)(=O)Cc1ccc(C(=O)N2CCN(c3ccccc3OC)CC2)o1 | 37% (inactive)
25 | COc1ccc(OCCn2c(NC(=O)c3ccco3)nc3ccccc32)cc1 | 56.9% (inactive)
26 | COc1cc2c(cc1OC)C(C)N(C(=O)c1cc3ccccc3o1)CC2 (centres undefined) | 37.3% (inactive)
27 | O=C(Cn1c(=O)sc2ccccc21)NCc1ccccn1 | 104% (inactive)
28 | COc1ccc(-c2noc(-c3cc(C)cc(C)c3)n2)cc1OC | 100% (inactive)
29 | CCn1c(C(C)NC(=O)c2cccc(C)c2)nc2ccccc21 (centres undefined) | 102% (inactive)
30 | CN1CSC2=C(C#N)C(c3cccc(OCc4ccccc4)c3)CC(=O)N2C1 (centres undefined) | 85.7% (inactive)
31 | Cc1cccc(N2CCN(C(=O)c3cc4c(C)nc5ccccc5c4o3)CC2)c1C | 71.7% (inactive)
32 | c1ccc(CNc2ncnc3nc[nH]c23)nc1 | 102% (inactive)

assay: growth suppression of PTEN-deleted HCT116, pilot screen, cell-based, HCT116 clonal line, CellTiter-Glo (AID 824); conditions: 60 h, at 10 µM, active compounds read low;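 also: 0% = 20 µM Hyamine control and 100% = vehicle cell control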

Row | Structure (SMILES) | viability
33 | CCCOC(=O)c1ccc(NC(=O)CCC(=O)OCC)cc1 | 98.6% (inactive)
34 | Cc1ccc(-c2nn(-c3ccccc3)cc2C2SCC(=O)N2Cc2ccccc2)o1 (centres undefined) | 68.9% (inactive)
35 | CN(C)c1ccc(-c2noc(C3CCN(S(=O)(=O)c4cccc(Cl)c4)CC3)n2)cc1 | 94.2% (inactive)
36 | COc1cc(OC)c(NC(=O)CS(=O)(=O)Cc2nc(-c3ccc(C)cc3)oc2C)cc1Cl | 78.1% (inactive)
37 | COC(=O)c1c(NC(=O)C2CC2)sc2c1CCCC2 | 81.7% (inactive)
38 | C(#Cc1ccccc1)CN1CCN(c2ccccn2)CC1 | 91.9% (inactive)
39 | CCN1CCN(CC(=O)Nc2cccc(C)c2)C(=O)C1=O | 95.6% (inactive)
40 | CN(C)c1ccc(CN(C)C2CCCCC2)cc1 | 89.7% (inactive)
41 | Cc1c(S(=O)(=O)N2CCc3ccccc3C2)c(=O)n(C)c(=O)n1C | 97.9% (inactive)
42 | CCOC(=O)C1Cn2c(nc3c(c2=O)C2(CCCC2)Cc2ccccc2-3)S1 (centres undefined) | 77.4% (inactive)
43 | Cc1cccc(-c2noc(CN(C(=O)c3c(-c4ccccc4Cl)noc3C)C(C)C)n2)c1 | 49.4% (inactive)
44 | CCOC(=O)c1cc2c(=O)n3ccccc3nc2n(Cc2ccco2)c1=NC(=O)c1cccnc1 | 99% (inactive)
45 | Cc1ccc(C)c(C(=O)Nc2c(C(N)=O)oc3ccccc23)c1 | 86.7% (inactive)
46 | Clc1ccccc1-c1nnc2sc(-c3ccncc3)nn12 | 90.8% (inactive)
47 | COC(=O)c1ccc2c(c1)N(Cc1ccccc1F)C(=O)c1ccccc1S2=O (centres undefined) | 74% (inactive)
48 | CCOc1ccccc1C(=O)Nc1ccc2nc(N3CCN(c4ncccn4)CC3)cc(C)c2c1 | 2.14% (active)

Row | Structure (SMILES) | viability
49 | COc1ccccc1-n1c(CNC(=O)c2ccccc2)nnc1SCC(=O)Nc1nnc(C)s1 | 102% (inactive)
50 | CCOC(=O)C1=C(N)OC2=C(C(=O)CC(C)(C)C2)C1C1CCCCC1 (centres undefined) | 92.9% (inactive)
51 | CCCc1nnc(NC(=O)c2ccncc2)s1 | 99.1% (inactive)
52 | CC(C)Oc1ccc(NC(=O)Oc2ccccc2)cc1 | 96.8% (inactive)
53 | CCOC(=O)c1[nH]c(C)c(C(=O)N2CCOCC2)c1C | 104% (inactive)
54 | Nc1ccc(S(=O)(=O)N2CCCc3ccccc32)cc1 | 83% (inactive)
55 | COc1cccc(CSc2nc3sc(C)c(C)c3c(=O)n2Cc2ccco2)c1 | 93% (inactive)
56 | CCc1ccccc1S(=O)(=O)Cc1ccc(C(=O)N2CCN(c3ccccc3OC)CC2)o1 | 43.5% (inactive)
57 | COc1ccc(OCCn2c(NC(=O)c3ccco3)nc3ccccc32)cc1 | 57.9% (inactive)
58 | COc1cc2c(cc1OC)C(C)N(C(=O)c1cc3ccccc3o1)CC2 (centres undefined) | 42.7% (inactive)
59 | O=C(Cn1c(=O)sc2ccccc21)NCc1ccccn1 | 93.4% (inactive)
60 | COc1ccc(-c2noc(-c3cc(C)cc(C)c3)n2)cc1OC | 96.6% (inactive)
61 | CCn1c(C(C)NC(=O)c2cccc(C)c2)nc2ccccc21 (centres undefined) | 95.6% (inactive)
62 | CN1CSC2=C(C#N)C(c3cccc(OCc4ccccc4)c3)CC(=O)N2C1 (centres undefined) | 88.5% (inactive)
63 | Cc1cccc(N2CCN(C(=O)c3cc4c(C)nc5ccccc5c4o3)CC2)c1C | 78.2% (inactive)
64 | c1ccc(CNc2ncnc3nc[nH]c23)nc1 | 96.3% (inactive)
